MBD2 DNA inh: MBD2-methylated oligo binding inhibition; Q9UBB5; TR-FRET, MBD2 binding to methylated oligonucleotide; inhibition, % at 4.4 µM; hit rate 0.31% among 370,000; in the data active means inhibition above about 13%
PfG6PD inh: PfG6PD (Plasmodium falciparum) enzyme inhibition | PfGluPho enzyme, NADPH resazurin-diaphorase fluorescence | inhibition, % at 20 µM | hit rate 0.78% among 350,000 | AID 504690;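 active means inhibition reaching at least a set limit at 20 µM in the primary screen, cut at about 59% in these data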
PRMT1 inh: PRMT1 (human) inhibition, primary screen | inhibition, % at 2.79 µM | recombinant PRMT1, activity-based probe fluorescence polarization | hit rate 1.3% among 370,000;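 active means inhibition above about 21% made by adding two undisclosed values, limit read from the data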
M18AAP inhibitor: PfM18AAP enzyme inhibition | recombinant PfM18AAP, H-Glu-NHMec fluorogenic cleavage | inhibition, % at 7.35 µM | hit rate 1.2% among 290,000;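 active means inhibition above the campaign mean inhibition over all tested compounds plus 3 SD, cut at about 28% in these data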
UHRF1 MBD2 ctr: human UHRF1 methylated DNA binding inhibitors. Q96T88. UHRF1 binding to methylated oligo, TR-FRET. inhibition, % at 4.4 µM. hit rate 0.75% among 370,000; in the data active means inhibition above about 21%;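 further: UHRF1 SRA domain binding a hemimethylated CpG hairpin DNA probe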
PfGluPho conf: PfG6PD inhibition, single-dose confirmed | shares compounds with PfG6PD inh | recombinant PfGluPho, NADPH-diaphorase-resazurin fluorescence | inhibition, % at 20 µM | hit rate 34% among 2,400 | AID 504753;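 active means inhibition of at least 50% at 20 µM in any single replicate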
Diaphorase 10uM: diaphorase inhibition or oxidation at 10 uM NADPH. shares compounds with PfG6PD inh. diaphorase-coupled resazurin reduction, fluorescence, NADPH 10 uM. inhibition, % at 20 µM. hit rate 39% among 820. AID 504862;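 active means average inhibition reaching 50% or more with the compound at 20 µM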;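 further: resorufin red fluorescence formed as diaphorase reduces resazurin using NADPH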
Diaphorase 30uM: diaphorase inhibition or oxidation at 30 uM NADPH; shares compounds with PfG6PD inh; Diaphorase/resazurin coupled assay, resorufin fluorescence; hit rate 29% among 820; inhibition, % at 20 µM;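 active means inhibition averaging 50% or more, tested at 20 µM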
Each line names hits and unclear results; the compound was inactive in the other large screens (follow-up assays come after a bar, where shown). Compounds with a hit are over-represented: about 3.3% of the library has one in this group of screens.

CCCCOc1ccc(N=Cc2ccc[nH]2)cc1	none
CC1=C(n2nnc([N+](=O)[O-])n2)C(c2cccnc2)C(C#N)=C(N)O1 (stereo not drawn)	PfG6PD inh 84 | PfGluPho conf 79 | Diaphorase 10uM inactive | Diaphorase 30uM inactive
Cc1ccc2nc(-c3ccccc3)cn2c1	PfG6PD inh 79 | PfGluPho conf inactive
O=S1(=O)c2ccc(N3CCCC3)cc2Oc2ccccc2CN1Cc1cn(Cc2ccc(Cl)cc2)nn1	none (no result: PfG6PD inh, M18AAP inhibitor)
CCOc1ccccc1NC(=O)CCCNC(=O)Cn1cnc2sc(C)c(C)c2c1=O	PfG6PD inh 67 | PfGluPho conf inactive
CCOC(=O)c1nn(-c2ccc(OC)cc2)c(=O)c2c(N)scc12	none
CC(OC(=O)CCN=C1NS(=O)(=O)c2ccccc21)C(=O)Nc1ccc(N(C)C)cc1 (stereo not drawn)	PfG6PD inh 70 (no result: M18AAP inhibitor) | PfGluPho conf inactive
O=C(Nc1ccc2nc(-c3ccc(Br)o3)[nH]c2c1)c1cccs1	PfG6PD inh 86 | PfGluPho conf inactive
CCN(C(=O)COC(=O)CSc1ccc([N+](=O)[O-])cc1)C1CCS(=O)(=O)C1 (stereo not drawn)	PfG6PD inh 60 | PfGluPho conf inactive
O=C(CC(=O)Nc1cccc(Cl)c1)N/N=C\c1ccccc1	PfG6PD inh 84 | PfGluPho conf inactive
COc1ccc(C2C(Oc3ccccc3)C(=O)N2c2cc(C)ccc2C)cc1OC (stereo not drawn)	none
COc1ccc(C(=O)Nc2cc(=O)[nH]c3ncnn23)cc1	none
CCN(CC)CCn1c2ccccc2c(=O)c2c(O)ccc(O)c21	PfG6PD inh 84 (no result: M18AAP inhibitor) | PfGluPho conf 98 | Diaphorase 10uM inactive | Diaphorase 30uM inactive
CC(C)(C)S(=O)N1C[C@@H]2CC(=O)C(CCO)=C2[C@H]1CCO (stereo partly drawn)	none (no result: PfG6PD inh, M18AAP inhibitor)
CC(C)c1ccc(NC(=O)c2cccc(Br)c2)cc1	PfG6PD inh 68 | PfGluPho conf inactive
O=C(COc1cccc2ccccc12)Nc1ccc(Cl)cc1C(=O)O	PfG6PD inh 75 | PfGluPho conf 64 | Diaphorase 10uM 60 | Diaphorase 30uM inactive
CN(C)c1cccc2c1c(NC(=O)c1ccc(Cl)cc1)nn2C	PfG6PD inh 103 | PfGluPho conf 73 | Diaphorase 10uM inactive | Diaphorase 30uM 52
O=C(N/N=C/c1cccc(Oc2ccccc2)c1)c1ccccc1Br	PfG6PD inh 89 | PfGluPho conf inactive
C#CCOCCOCCOCCNc1nc(N2CCOCC2)nc(N2CCN(C(=O)[C@H](CCC(=O)O)n3cc(C(N)CO)nn3)CC2)n1 (stereo partly drawn)	none (no result: PfG6PD inh, M18AAP inhibitor)
OCCCNc1c2c(nc3cc(-c4ccc(Cl)cc4)nn13)CCC2	PfG6PD inh 70 | PfGluPho conf inactive
O=C(c1ccc(Cl)c(S(=O)(=O)NCc2ccccc2)c1)N1CCN(c2ccccn2)CC1	none (no result: MBD2 DNA inh, PRMT1 inh, UHRF1 MBD2 ctr)
S=c1[nH]nc(-c2ccco2)n1/N=C/c1cccs1	none
Cc1coc2cc3oc(=O)c(CCC(=O)NCC(=O)O)c(C)c3cc12	none
C[C@H]1[C@@H](NC(=O)c2ccc(O)cc2)CC[C@@]23CCCN2C(=O)CCC[C@@H]13	none (no result: PfG6PD inh, M18AAP inhibitor)
CC1CCN(C(=S)c2ccccc2O)CC1	PfG6PD inh 64 | PfGluPho conf inactive
CCOc1ccc(Br)cc1S(=O)(=O)Nc1ccc(C(=O)OCC(=O)N(C)c2ccccc2)cc1	none
COc1cccc(C(=O)Nc2ccc(NC(=O)c3ccco3)c(Cl)c2)c1	PfG6PD inh 70 | PfGluPho conf inactive
CCCC(=O)Nc1sc(Cc2ccccc2)c(C)c1C(N)=O	PfG6PD inh 59, PRMT1 inh 23 | PfGluPho conf inactive
COc1cccc(C(=O)Nc2nnc(C(C)C)s2)c1	PfG6PD inh 91 | PfGluPho conf 56 | Diaphorase 10uM 59 | Diaphorase 30uM inactive
Cc1noc(C)c1COC(=O)Cc1ccc(Cl)c(Cl)c1	PfG6PD inh 69 | PfGluPho conf inactive
COc1ccc2[nH]c(C(=O)N3CCNCC3)cc2c1OC	none
CC(CN1CCCC1)C(=O)NN (stereo not drawn)	none

Source: PubChem
